# A selection: hits, their analogues and other compounds. The true share with any hit is near 1.6%.
# KCNQ2 enhance: potentiators of rat KCNQ2 potassium channel; Potassium voltage-gated channel subfamily KQT member 2 (Rattus norvegicus), O88943; CHO-K1 KCNQ2, FluxOR thallium flux fluorescence; hits give high values; B-score at 10 µM; 0.54% of 310,000 active;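 active = fluorescence ratio B-score at least 3 SD of library B-scores, with initial fluorescence B-score within 3 of them, cut at about 5.3 in these data; same plate scores as AID 2156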;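 also: B-score of peak minus minimum over baseline fluorescence ratio after K+ and Tl+ stimulus; positive B-score means potentiation of KCNQ2 with more thallium influx and brighter signal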
# Target sequence (O88943 whole entry, looked up): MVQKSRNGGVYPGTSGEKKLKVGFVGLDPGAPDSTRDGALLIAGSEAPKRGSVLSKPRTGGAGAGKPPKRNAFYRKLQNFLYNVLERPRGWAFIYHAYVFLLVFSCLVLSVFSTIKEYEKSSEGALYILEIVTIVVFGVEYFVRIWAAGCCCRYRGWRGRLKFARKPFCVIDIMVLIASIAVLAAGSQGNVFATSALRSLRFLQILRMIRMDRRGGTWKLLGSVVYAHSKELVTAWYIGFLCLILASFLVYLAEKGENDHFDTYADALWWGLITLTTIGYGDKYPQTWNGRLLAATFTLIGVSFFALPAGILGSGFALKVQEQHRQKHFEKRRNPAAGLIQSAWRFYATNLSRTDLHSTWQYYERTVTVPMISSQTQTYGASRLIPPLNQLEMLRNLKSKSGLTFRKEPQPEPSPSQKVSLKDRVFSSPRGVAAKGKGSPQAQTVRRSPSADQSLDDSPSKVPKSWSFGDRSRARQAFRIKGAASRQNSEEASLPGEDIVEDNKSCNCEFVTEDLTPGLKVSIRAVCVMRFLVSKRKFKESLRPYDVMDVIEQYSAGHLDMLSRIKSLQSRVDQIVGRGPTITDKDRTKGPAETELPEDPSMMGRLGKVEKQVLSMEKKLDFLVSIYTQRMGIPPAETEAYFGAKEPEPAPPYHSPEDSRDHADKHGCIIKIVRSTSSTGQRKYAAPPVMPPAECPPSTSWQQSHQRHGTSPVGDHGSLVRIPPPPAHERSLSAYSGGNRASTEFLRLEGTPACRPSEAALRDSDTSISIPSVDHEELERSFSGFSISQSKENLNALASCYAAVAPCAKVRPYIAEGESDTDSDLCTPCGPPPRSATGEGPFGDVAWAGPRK
# KCNQ2 inh: rat KCNQ2 potassium channel inhibitors, primary screen, cell-based, CHO-K1, FluxOR thallium flux, B-score; B-score at 10 µM; 20 min; hits give low values; AID 2156, 2009; 1.1% of 310,000 active;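 active = fluorescence ratio B-score at most minus 3 library SDs, with starting brightness B-score within 2 library SDs, cut at about -5.5 in these data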
# Numbers without * were called inactive; i = inactive; x = no result given.
SMILES,KCNQ2 enhance,KCNQ2 inh
CC(C)(C)NC(=O)COC(=O)C1c2ccccc2Oc2ccccc21,-5.7,-5.7*
O=C(Nc1ccccc1Cl)c1cc2ccccc2o/c1=N\O,-5.6,-5.6*
Cc1cc(Cl)ccc1NC(=O)CSc1nnc(Cc2cccs2)n1Cc1ccco1,-6.3,-6.3*
CC(C)CC1(C(=O)NCCc2c[nH]c3ccccc23)C=CCN1C(=O)c1ccccc1 (stereo not drawn),-6.4,-6.4*
O=C(CCl)Nc1cccc(S(=O)(=O)NC2=NCCC2)c1,0.02,i
CC(C)CC1c2[nH]c3ccccc3c2CCN1CCCn1cccn1 (stereo not drawn),x,i
Cc1ccc(C(=O)NCCOC23CC4CC(CC(C4)C2)C3)cc1,-6,-6*
CC(=O)N(CCP(=O)(c1ccccc1)c1ccccc1)Cc1ccco1,x,i
Cc1cc(C(C)(C)C)oc1C(=O)N(CC(=O)NC1CCCC1)Cc1ccccc1,x,i
CC(C)(C)NC(=S)N1CCC(C(=O)c2ccc(Cl)cc2)CC1,x,i
Cc1cc(Oc2ccc(C(C)(C)C)cc2)nc(N2CCOCC2)n1,-6.2,-6.2*
Cc1nn(CC(=O)N2CCOCC2)c(=O)c2nn(-c3ccccc3)c(C)c12,2,i
CCOC(=O)COc1nc(-c2ccccc2)cc(-c2ccco2)c1C#N,2.4,i
COc1c2c(cc3ccc(=O)oc13)CCO2,1.1,i
Cc1ccc(S(=O)(=O)NCC(=O)N2CCOCCOCCOCC2)cc1,0.61,i
COc1cc(OC)cc(C(=O)Nc2ccc(N(C)C)c3ccccc23)c1,0.66,i
Cc1ccc(C(=O)C(OC(=O)CN2C(=O)c3ccccc3C2=O)c2ccccc2)cc1 (stereo not drawn),1.9,i
CCS(=O)(=O)N1CCN(c2ccc(Cl)cc2[N+](=O)[O-])CC1,x,i
O=C(OCC(=O)N1CCN(C(=O)c2ccco2)CC1)c1cc(-c2cccc(Br)c2)nc2ccccc12,-7,-7*
Cc1ccc(S(=O)(=O)NCCC(=O)Nc2ccc(C)cc2C(=O)c2ccccc2)cc1,5.4*,i
CCC(=O)NC(=S)NNC(=O)c1ccccc1[N+](=O)[O-],x,i
CCCCn1c(=N)n(CC(=O)c2ccco2)c2ccccc21,2.2,i
CCN1CCN(C(=O)CCc2nnc3ccc(N4CCN(c5cccc(OC)c5)CC4)nn23)CC1,x,i
CCN(CC(=O)NC(=O)NC1CCCCC1)Cc1ccccc1,x,i
O=C(CSc1ccccc1)NCCCc1ccccc1,0.63,i
SMILES,KCNQ2 enhance,KCNQ2 inh
Cn1cc(CC(=O)NC2CCCCC2)c2ccccc21,5.4*,i
O=C1CC(NS(=O)(=O)c2ccccc2F)CN1c1ccc2c(c1)OCCO2 (stereo not drawn),1.6,i
O=C(CSc1nnc(-c2cccnc2)n1Cc1ccco1)c1ccc2ccccc2c1,x,i
COc1c(CC=C(C)C)cc(C2CC(=O)c3c(O)cc(O)cc3O2)c(CC=C(C)C)c1O (stereo not drawn),-5.8,-5.8*
Cc1ccccc1NC(=O)/C(=C/c1ccco1)c1ccccc1,x,i
Cc1ccc(SCCC(=O)NCCSCc2ccccc2C)cc1,-7.8,-7.8*
Cc1ccc(S(=O)(=O)N2CCCCC2)cc1NC(=O)COC(=O)c1ccccc1F,0.39,i
CCC1=NN(C(=O)c2ccc([N+](=O)[O-])cc2)C(O)(c2ccccc2)C1 (stereo not drawn),2.1,i
Cc1nnc(C)n1N,0.25,i
Cc1nc(N)sc1C(=O)N1N=N1,1.1,i
Cc1cccc(C)c1OCc1nc2ccccc2[nH]1,-5.7,-5.7*
Cc1nnc(SCc2ccccc2CSc2nnc(C)s2)s1,x,i
CC(=O)N1CCCc2cc(S(=O)(=O)CCC(=O)Nc3cccc(C)c3C)ccc21,x,i
CCOc1ccccc1C(=O)NC(C)c1ccc2c(c1)OCO2 (stereo not drawn),2.7,i
C=CCN1C(=O)C(CC(=O)Nc2ccc(OCCC)cc2)N(CCCN2CCN(Cc3ccccc3)CC2)C1=S (stereo not drawn),-6.8,-6.8*
O=C(N1CCOCC1)N1c2ccccc2Sc2ccccc21,x,i
COc1cc2c(=O)n(CCCC(=O)NCC3CCCO3)c(=O)n(CC(=O)c3ccc(F)cc3)c2cc1OC (stereo not drawn),0.13,i
CN1CCOc2ccc(S(=O)(=O)NCCc3ccc(Cl)cc3)cc21,-6.7,-6.7*
CC(=O)N1c2ccc(S(=O)(=O)N3CCCC(C(=O)NCc4ccccc4Cl)C3)cc2CC1C (stereo not drawn),-6.2,-6.2*
Brc1ccc(C2=Nn3cnnc3SC2)cc1,0.5,i
Cc1ccc(N2C(=O)N(CC(=O)NC(c3ccccc3)c3ccccc3)C(=O)C2C)cc1 (stereo not drawn),-6,-6*
O=C(/C=C/c1ccco1)NC(=S)Nc1cc(C(F)(F)F)ccc1N1CCOCC1,-7.3,-7.3*
Cc1cccc(-c2nc3c(c(=O)c4ccccc4n3C)c(=O)n2-c2ccccc2)c1,x,i
O=C(NCc1cccs1)c1cc(-c2ccccc2)nc2ccccc12,0.3,i
CCOC(=O)C1C(=O)C=C(c2cccs2)CC1c1ccccc1 (stereo not drawn),x,i
SMILES,KCNQ2 enhance,KCNQ2 inh
CC(C)CN(CC(C)C)CC(O)COc1ccc([N+](=O)[O-])cc1 (stereo not drawn),x,i
C/C(CCC(=O)O)=N/Nc1ccc([N+](=O)[O-])cc1[N+](=O)[O-],1.6,i
Cc1ccc2cc(C#N)c(N3CCCN(C(=S)NCCCN(C)C)CC3)nc2c1,x,i
CN(CCCNC(=O)c1ccc(CS(=O)c2ccc(Br)cc2)o1)Cc1ccccc1 (stereo not drawn),0.87,i
Cc1ccc(C)c(NS(=O)(=O)c2cc(C(=O)Nc3ccccc3-c3ccccc3)ccc2Cl)c1,-7.1,-7.1*
CC(C)(C)NC(=O)C(c1ccccn1)N(C(=O)C1CSC(=O)C1)c1ccc(F)cc1 (stereo not drawn),1.3,i
CC1(C)CN=C(N(Cc2ccccc2)C(=O)Nc2ccccc2)S1,-6.4,-6.4*
O=C(C(Cc1ccccc1)n1cccc1)N1CCN(Cc2ccccc2)CC1 (stereo not drawn),x,i
Cc1cccc(CSc2nc3sc(C)c(C)c3c(=O)n2Cc2ccco2)c1,0.57,i
CCc1nc2ccccc2n1CCc1ccccc1,x,i
CCC(c1nnc(SCc2nc3ccccc3s2)n1Cc1ccccc1)N(C)C (stereo not drawn),-6.3,-6.3*
Cn1nnc2c[n+](CC(=O)c3ccc4ccccc4c3)cc(Br)c21,x,i
O=C(Nc1ccccc1Cl)c1cc(S(=O)(=O)N2CCCCC2)ccc1N1CCOCC1,x,i
NNC(=O)CNC(=O)CNS(=O)(=O)c1ccccc1,0.85,i
COc1cc(OC)c(OC)cc1CN(C)CC1CCCN(CCc2ccccc2F)C1 (stereo not drawn),0.01,i
N#Cc1ccc(COC(=O)c2ccc(N3CCCC3)c([N+](=O)[O-])c2)cc1,-6.8,-6.8*
Cc1ccc(S(=O)(=O)NC(C(=O)OCC(=O)NC(=O)c2cccn2C)C(C)C)cc1 (stereo not drawn),0.09,i
NC(N)=Nc1nc2ccc(Cl)cc2c(=O)[nH]1,0.8,i
